# Screening data: PubChem BioAssay, several laboratories
# ugtP null kill: growth inhibition of S. aureus ugtP deletion strain; S. aureus RN4220 ugtP deletion, OD600 growth, 16 h; growth inhibition, % (no concentration beside the values); 0.54% of 330,000 active; in the data active = growth inhibition above about 68%;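 note: plate controls were untreated wells for no effect and antibiotic for full effect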
# Mtb hypoxia inh: reduces hypoxia-regulated biosensor signal in M. tuberculosis. M. tuberculosis hypoxia-regulated fluorescent reporter, fluorescence. fluorescence inhibition, % (concentration not given with the values). 0.1% of 300,000 active; in the data active = fluorescence inhibition mostly above about 23%, no sharp cut-off; inactive = mostly below about 17%
# Sa RN4220 lethal: S. aureus RN4220 growth inhibition; OD600, 16 h; inhibition, % (no concentration beside the values); 0.33% of 330,000 active; in the data active = inhibition above about 85%;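 note: plate controls were untreated cells for no effect and reference antibiotic for full effect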
# PriA SSB inh: inhibitors of Klebsiella pneumoniae PriA binding to SSB C-terminal tail; inhibition, % at 33 µM; AlphaScreen SSBct-PriA binding, biotinylated peptide; 0.6% of 430,000 active; in the data active = inhibition mostly above about 37%, no sharp cut-off; inactive = mostly below about 20%;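 note: plate controls were negative control peptide for no effect and reference peptide for full effect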
# CCHF vOTU inh: CCHFV vOTU protease inhibition; Pep-AMC fluorescence; inhibition, % at 11.5 µM; 0.55% of 370,000 active; in the data active = inhibition above about 30%; note: 0% = vehicle wells with enzyme and 100% = no enzyme wells
# * marks the source's active call; other numbers are inactive results; . = no result shown; ! = not confirmed by another sample. A selection: hits, their analogues and other compounds. The true share with any hit is near 1.4%.
SMILES,ugtP null kill,Mtb hypoxia inh,Sa RN4220 lethal,PriA SSB inh,CCHF vOTU inh
O=C(c1nnsc1S(=O)(=O)c1ccc(Cl)cc1)N1CCOCC1,19,23,10,-20,2
O=[N+]([O-])c1ccc(C(O)C(CO)NC(=S)Nc2ccccc2)cc1 (centres undefined),39,20,9,-5,3
CCC1(C)Cc2ccccc2-c2nc(-c3ccccc3)oc(=O)c21 (centres undefined),85*,12,-1,-42,-6
FC(F)(F)c1ccccc1C=NN1CCN(Cc2ccccc2)CC1,93*,7,-3,41,.
COc1ccc(-n2nnnc2S(=O)(=O)Cc2ccc(C(=O)O)cc2)cc1,95*,.,38,-7,-3
O=S(=O)(Cl)/C=C/c1ccccc1,.,.,.,5,.
O=C(Nc1cccc(NC(=O)c2cccc(F)c2)n1)c1cccc(F)c1,19,-2,90*,-16,-13
S=C(NN=Cc1cccs1)NC1CC2CCC1C2 (centres undefined),39,6,-4,.,.
CCOc1ccc2c(c1)c(N=O)c(O)n2C,90*,11,4,2,0
CCCC(=O)N1N=C(c2ccc(NS(C)(=O)=O)cc2)CC1c1c(F)cccc1Cl (centres undefined),.,.,.,3,.
CCOC(=O)C(NC(=O)Nc1ccc(F)cc1F)(Oc1ccc(F)cc1)C(F)(F)F (centres undefined),71,5,85*,-7,-21
C/C(=N\NC(=O)C1COc2ccccc2O1)c1ccccn1 (centres undefined),.,.,.,.,8
O=C(Nc1nc2ccccc2s1)c1ccc(N2CCCCC2)c([N+](=O)[O-])c1,-15,13,0,39*,7
Cc1ccc(OC(=O)CCN2C(=O)c3ccccc3C2=O)cc1C,90*,4,5,-18,-3
O=[N+]([O-])c1cc([N+](=O)[O-])c2cccnc2c1Cl,.,.,.,81*,.
O=C(Nc1nnc(-c2cccs2)o1)C1CC(=O)N(c2ccc(F)cc2)C1 (centres undefined),.,.,.,27*!,.
C=CCn1c(Cc2csc(N)n2)nnc1SCC(=O)Nc1ccccc1C(F)(F)F,0,2,-1,74*,-15
Cc1ccc(C(=O)N2CCN(c3ccc(NC(=S)NC(=O)Cc4ccccc4)cc3)CC2)cc1,90*,.,6,12,6
CN(C)CCN=Cc1c(O)n(Cc2ccc3c(c2)OCO3)c(=O)c2ccccc12,1,4,-1,5,-11
CCOc1ccc2nc(SCc3ccc(OC)cc3)sc2c1,90*,6,7,-17,-2
Cc1cccc(Cn2nnc3c2C(=O)c2ccccc2C3=O)c1,86*,9,69,40,3
COc1ccc(NC(=O)CSc2ccc(-c3ccccn3)nn2)cc1OC,2,3,-3,72*,7
Cc1cccc(N=Cc2cc3c(cc2[N+](=O)[O-])OCO3)c1,7,15,5,45*,0
CCCC(=NNC(=O)c1ccc2c(c1)OCO2)c1cccs1,1,-4,3,-12,.
COc1ccc2c(c1)C(C)=CC(C)(C)N2S(=O)(=O)c1ccc(Br)cc1,86*,20,-2,-6,-2
SMILES,ugtP null kill,Mtb hypoxia inh,Sa RN4220 lethal,PriA SSB inh,CCHF vOTU inh
COc1cccc(CC(=O)Nc2ncc(S(=O)(=O)c3ccc([N+](=O)[O-])cc3)s2)c1,.,.,.,-4,.
Cc1nnc(SCC2=C(C(=O)O)N3C(=O)C(NC(=O)Cc4ccccc4)C3SC2)s1 (centres undefined),100*,.,100*,0,13
CCOC(=O)c1c2c(n(C)c1C)C(=O)C(=O)c1ccc(Br)cc1-2,95*,-73,95*,-5,22
O=C(CSc1nccn1-c1ccc(Cl)cc1)N1CCCc2ccccc21,-5,6,9,56*,-4
O=C(c1ccco1)N(CCCn1ccnc1)c1nc2c(Cl)cccc2s1,.,.,.,64,.
Cn1nccc1C(=O)Nc1nc(-c2ccccn2)cs1,.,.,.,97*,.
COc1ccc(CCNc2nc(-c3ccccn3)cs2)cc1OC,.,.,.,39*,9
O=C(N[C@H](CO)[C@H](O)c1ccc([N+](=O)[O-])cc1)C(Cl)Cl,98*,.,98*,-7,4
Cc1noc(CNC(=O)C2(c3ccccc3)CCOCC2)n1,.,.,.,-13,.
CCc1cccc(Nc2c([N+](=O)[O-])cc(C(=O)N3CC(=O)Nc4ccccc43)cc2[N+](=O)[O-])c1,1,-4,1,48*,0
Cc1nc(C(=O)Nc2nc(-c3ccccn3)cs2)c(C(C)C)s1,.,.,.,68*,.
NC(CS(=O)(=O)c1ccccc1)=NOC(=O)c1ccc(F)cc1,.,.,.,2,.
O=C(Cc1csc(SCC(=O)c2ccc(F)cc2)n1)Nc1ccc2c(c1)OCCO2,.,.,.,-6,.
CCn1cc(C(=O)NCc2cccc(F)c2)c(=O)c2cc(F)c(N3CCN(C(=O)c4ccco4)CC3)cc21,46,.,18,-10,-2
COc1ccc(Nc2nc(Nc3ccc(F)cc3)nc(N3CCOCC3)n2)cc1OC,.,.,.,37*,.
C=CCN1C(=O)C(Cc2ccc(C)cc2)SC1=NN=Cc1ccco1 (centres undefined),6,19,6,-10,.
Oc1ccccc1-[n+]1c(-c2ccccc2)cc(-c2ccccc2)cc1-c1ccccc1,.,.,.,18,14
COc1cc(OC)cc(C(=O)NCCc2ccc3c(c2)CCCN3C)c1,.,.,.,59*,.
CN(C)c1ccc(C(=S)NC2CCCCC2)cc1,19,1,7,12,0
CCc1nnc(NS(=O)(=O)c2ccc(NC(=O)/C=C/C(=O)O)cc2)s1,.,.,.,-40,-11
CCOc1ccccc1C(=O)NCCC(O)c1ccco1 (centres undefined),.,.,.,0,.
O=C(NN=C1CCC(=NNC(=O)c2ccccn2)CC1)c1ccccn1,10,13,5,85*,-2
O=[N+]([O-])c1cc2c(cc1C=Nc1ccccc1)OCO2,.,.,.,19,.
Cc1cc(C(=O)NN=Cc2ccc(O)c([N+](=O)[O-])c2)n[nH]1,7,23,5,1,.
Cc1ccc(C(=O)OCc2nnc(-c3ccccc3)o2)s1,11,8,2,-10,10
SMILES,ugtP null kill,Mtb hypoxia inh,Sa RN4220 lethal,PriA SSB inh,CCHF vOTU inh
CCN1CCN(C2=C(NS(=O)(=O)c3ccc(C)cc3)C(=O)c3ccccc3C2=O)CC1,2,-4,9,-13,44*
COc1cc(N=Nc2ccc(C)cc2S(N)(=O)=O)c(C)cc1N,8,23,9,48*,18
O=C(NCCOc1ccc(-c2ccccc2)nn1)c1cccs1,.,.,.,-3,.
COc1ccccc1-c1sc2ccccc2c1-c1ccc(O)cc1,93*,2,-22,2,13
COc1ccc(-c2noc(CSc3nc4ccsc4c(=O)n3-c3ccc(C)cc3)n2)cc1OC,.,.,.,-10,.
O=C(NC(=S)N1CCCc2ccccc21)c1ccccc1,0,.,8,42*!,2
CCCCN1C(=N)N(C(CCC)CN2CCCC2CN2C(N)=NCC2Cc2ccccc2)CC1Cc1ccccc1 (centres undefined),98*,.,82,.,.
COC(=O)c1cccc(C23CC4(C2)C(CN(Cc2ccc(-c5ccccc5)cc2)C4c2ccccc2)C3c2ccc(Cl)nc2)c1 (centres undefined),3,0,-2,.,.
CCCOCc1ccc(O)c2ncccc12,15,17,15,54*,4
COc1ccc(S(=O)(=O)NCC2(c3cccs3)CCCC2)cc1F,.,.,.,-7,.
Cc1ccccc1Cn1nnc2c1C(=O)c1ccccc1C2=O,51,6,39,-8,17
O=C(COc1ccc(Cl)cc1Cl)N1CCN(Cc2nc(-c3ccco3)cs2)CC1,.,.,.,35*!,.
Cc1cc(-c2nnc(NC(=O)Cc3ccc(S(C)(=O)=O)cc3)o2)n(C)n1,.,.,.,43*,.
